This is one part of a sample in which hits are shown more often than they occur.
ID4 binder: binds human ID4 protein on microarray; P47928; small molecule microarray, Flag-ID4 binding, fluorescence F/B; calls only; 31,000 tested, 1.2% active; AID 624137; call rule not given here;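 also: a binder raises fluorescence above local background on the spot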
Target sequence (P47928 whole entry, looked up): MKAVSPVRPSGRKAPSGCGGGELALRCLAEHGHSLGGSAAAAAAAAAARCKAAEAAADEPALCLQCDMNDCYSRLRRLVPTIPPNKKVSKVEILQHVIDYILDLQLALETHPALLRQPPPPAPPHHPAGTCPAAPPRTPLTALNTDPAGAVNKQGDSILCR
Each line names hits and unclear results; the compound was inactive in the other large screens.

C[C@@H]1CCCCO[C@H](CN(C)C(=O)C2CCCCC2)[C@@H](C)CN([C@@H](C)CO)C(=O)c2cc(NC(=O)c3ccncc3)ccc2O1	ID4 binder active
COc1cc(Cl)c(C)cc1NC(=O)C1CCC(=O)N1S(=O)(=O)c1ccc(C)cc1 (stereo not given)	none
COc1ccc(OC)c(NC(=O)COc2ccc3c4c(c(=O)oc3c2)CCC4)c1	none
Cc1cc(=O)oc2cc(NC(=S)NCc3cccnc3)ccc12	ID4 binder active
C#CCNC(=O)C1=C[C@@H](C2CCCCC2)C[C@@H](OCc2ccc(CO)cc2)O1	none
Cc1c(NC(=S)NCCc2c[nH]c3ccccc23)c(=O)n(-c2ccccc2)n1C	ID4 binder active
O=C(CSc1ncccn1)Nc1ccc(Cl)cc1Cl	none
Cc1cc(C)c2c(=O)[nH]c(SCC(=O)c3ccccc3)nc2n1	none
COc1ccc(NC(=S)NCc2cccnc2)cc1OC	none
COCCOC(=O)N1C(=O)[C@@]2(c3ccccc31)[C@H](c1ccc(O)cc1)N1[C@H](c3ccccc3)[C@H](c3ccccc3)OC(=O)[C@H]1[C@@H]2C(N)=O	none
COC(=O)c1ccccc1NC(=O)COc1cc(C)ccc1C(C)C	none
C[C@H]1CN([C@@H](C)CO)C(=O)Cc2cc(NC(=O)Cc3ccccc3)ccc2O[C@@H]1CN(C)C(=O)Nc1ccc2c(c1)OCO2	none
CCc1c(C)nc(Nc2nc(C)c3ccc(OC)cc3n2)[nH]c1=O	none
COc1ccc(-c2cc(=O)[nH]c(SCC(=O)Nc3cccc(Cl)c3C)n2)cc1	none
Cc1cccc2c1N(C)C(=O)C2(O)CC(=O)c1ccco1 (stereo not given)	none
CCCC(=O)N(CCc1c[nH]c2ccccc12)[C@@H]1CC(C(=O)NCCO)=C[C@H](Oc2c(I)cc(CO)cc2OC)[C@H]1O	ID4 binder active
Cc1ccc(C)c(NC(=O)CSc2nnc(-c3ccncc3)n2-c2ccc(F)cc2)c1	none
COC(=O)C(C)Sc1nnc2c3ccccc3n(Cc3ccccc3)c2n1 (stereo not given)	ID4 binder active
Cc1cc(Cl)ccc1NC(=O)CNS(=O)(=O)c1ccc(Br)cc1	none
Cc1nn2c(CN(C(=O)CN3CCOCC3)c3ccccc3)nnc2c2ccccc12	ID4 binder active
Cc1cc2nc(-c3ccc(Cl)c(NC(=O)COc4ccccc4)c3)oc2cc1C	none
C[C@@H]1CCCCO[C@@H](CN(C)C(=O)c2ccncc2)[C@H](C)CN([C@H](C)CO)C(=O)c2cc(NS(=O)(=O)c3ccccc3)ccc2O1	none
C[C@H](CO)N1C[C@H](C)[C@H](CN(C)C(=O)Nc2ccccc2)Oc2c(NC(=O)c3nc4ccccc4s3)cccc2C1=O	none
O=C(NC(Cc1ccc(F)cc1)C(=O)O)c1ccccc1 (stereo not given)	none
O=C(Nc1ccccc1[N+](=O)[O-])C1(c2ccccc2)CCN(S(=O)(=O)c2ccccc2)CC1	none
COC(=O)CCC(=O)Nc1ccc(C#N)cc1	none
COc1cccc(NC(=O)CSc2nnc(-c3ccccc3)n2-c2ccc(Cl)cc2)c1	none
Cc1c(CCC(=O)O)c(=O)oc2c(C)c(OCc3cccc4ccccc34)ccc12	none
COc1cccc(-c2cnc3c(c2)C(=O)N([C@@H](C)CO)C[C@@H](C)[C@@H](CN(C)Cc2cccnc2)O3)c1	none
O=S(=O)(N[C@@H]1CCCN(Cc2cccc(OCCO)c2)C1)c1cc(Cl)ccc1Cl	ID4 binder active
COc1ccc(-c2cc(=O)c3c(O)c(OC)c(O[C@@H]4O[C@H](CO)[C@@H](O)[C@H](O)[C@H]4O[C@@H]4O[C@@H](C)[C@H](O)[C@@H](O)[C@H]4O)cc3o2)cc1	none
Cc1nc(S(=O)(=O)NC2CCN(Cc3ccc(OCCO)cc3)CC2)cn1C	none
COc1ccc([N+](=O)[O-])cc1NC(=O)C(C)N(c1ccccc1)S(C)(=O)=O (stereo not given)	none
COc1ccc(NC(=O)C(C)NS(=O)(=O)c2ccc(F)cc2)cc1Cl (stereo not given)	none
CCCC(=O)Nc1ccc2c(c1)OC[C@@H](C)N(CCc1ccccc1)C[C@@H](C)[C@H](OC)CN(C)C2=O	none
C[C@@H]1CN([C@H](C)CO)C(=O)c2cc(NS(=O)(=O)c3ccccc3)ccc2O[C@@H](C)CCCCO[C@@H]1CN(C)C(=O)c1ccncc1	ID4 binder active
Cc1cccc(NC(=O)CC2OCCN(Cc3ccccc3)C2=O)c1 (stereo not given)	none
CC(=O)c1cccc(N(CC(=O)Nc2ccc(C)cc2)S(C)(=O)=O)c1	none
COc1ccc2nc(Nc3nc(CSc4ccc(Cl)cc4)cc(=O)[nH]3)nc(C)c2c1	none
CCc1ccc(C(Nc2cc(C)ccn2)c2ccc3ccc(C)nc3c2O)cc1 (stereo not given)	none
O=C(NCc1nc2ccccc2[nH]1)C1=C[C@H](C2CC2)C[C@H](OCc2ccc(CO)cc2)O1	ID4 binder active
Cc1ccccc1-c1nnc(SCC(=O)Nc2ccc(C(C)C)cc2)n1C	none
COc1cccc(NC(=O)CNC(=O)c2ccco2)c1	none
Cc1nn2c(CN(c3ccccc3)S(=O)(=O)c3ccccc3)nnc2c2ccccc12	none
CC(=O)c1cccc(N(CC(=O)Nc2ccc(Br)cc2F)S(C)(=O)=O)c1	none

Compound activity deposited in PubChem by Broad Institute.
